An excerpt weighted towards active compounds, which were near 3.5% of everything screened.
BoNT A protease = BoNT/A light chain protease inhibitors, primary screen, biochemical, flow cytometry, MLPCN library; Botulinum neurotoxin type A light chain protease (Clostridium botulinum A str. ATCC 3502); multiplex microsphere protease substrate cleavage; AID 588499, 2011; hit rate 0.17% among 360,000; inhibition, % at 10 µM; also: plate controls were buffer without enzyme for full effect and enzyme alone for no effect
Autofluor counter = counter-screen for toxin protease inhibitors: compound fluorescence; compound autofluorescence counterscreen, microsphere flow cytometry; hits give high values; fluorescence intensity (no concentration beside the values); hit rate 3.1% among 360,000; in the data active = fluorescence intensity above about 16000; inconclusive = no clear call, values can overlap the other calls
BoNT-F LC inh = BoNT/F light chain protease inhibitors, primary screen, biochemical, flow cytometry, MLPCN library; Multiplex microsphere protease cleavage assay; hit rate 0.22% among 360,000; inhibition, % at 10 µM; in the data active = inhibition above about 35%, passing the limit was not always enough; inconclusive = no clear call, values can overlap the other calls; also: plate controls were buffer without enzyme for full effect and enzyme alone for no effect
Anthrax LF prot = Bacillus anthracis LF protease inhibitors, primary screen, biochemical, multiplex microsphere, MLPCN library. Lethal factor (Bacillus anthracis), P15917. multiplex microsphere protease cleavage assay. inhibition, % at 10 µM. hit rate 0.12% among 360,000; also: plate controls were buffer without enzyme for full effect and enzyme alone for no effect
* = called active by the depositor; ? = inconclusive. Rule as the data show it, unless noted: active = inhibition above about 30%; inconclusive = no clear call, values can overlap the other calls; inactive = below that.

SMILES	BoNT A protease	Autofluor counter	BoNT-F LC inh	Anthrax LF prot
CCN1CCC(O)(C(C(=O)OC)c2ccccc2)CC1 (configuration not stated)	0.2	3284	-5.2	-12.1
CCOC(=O)c1c(CN2CCN(C)CC2)oc2ccc(OC)cc12	1.7	16006	2.0	0.5
CC(C)CC1NC(=O)c2cc3ccccc3cc2-n2c1nc1cc(Cl)ccc1c2=O (configuration not stated)	-0.1	3008	1.8	-3.3
COc1ccc(S(=O)(=O)N2CCOCC2)cc1NC(=O)COC(=O)C1CC1C (configuration not stated)	-1.6	?	-3.0	2.4
CCCCN1/C(=C/c2ccc3ccccc3[n+]2CC)Sc2ccccc21	24.0	13406	0.3	19.9
CC(C)(C)OC(=O)N[C@H](C(=O)OC(C)(C)C)c1ccc2c(c1)OCO2	1.0	3717	1.4	1.6
O=C(COc1ccc(F)cc1)Nc1ccc(-n2cnnn2)cc1	?	20385*	0.6	0.9
O=C(COC(=O)Cc1cccs1)NCC(=O)Nc1ccc(F)cc1	0.0	3858	-2.6	3.6
Cc1ccc(-c2nnc(SCC(=O)CC(=O)Nc3ccccc3)n2-c2ccccc2)cc1	-7.1	21966*	-9.3	2.4
c1ccc(-n2ncc3c(NCCCN4CCOCC4)ncnc32)cc1	-5.0	18090*	-10.3	-2.2
COC(=O)CCCCCCCCCCN1CCCCC1	0.0	2559	-2.3	-1.1
COc1ccccc1NS(=O)(=O)c1ccc(C)c(C(=O)NCCCN2CCCC2=O)c1	6.4	3917	6.3	-1.1
COc1cccc(Oc2coc3cc(OC(=O)N4CCOCC4)ccc3c2=O)c1	-0.2	2179	-5.6	-0.8
O=C1CC(N2CCN(Cc3ccccc3)CC2)C(=O)N1 (configuration not stated)	0.9	2595	2.6	-1.2
Cc1noc(C)c1S(=O)(=O)N(C)C[C@H]1Oc2ccc(NC(=O)Cc3ccccc3)cc2C(=O)N([C@H](C)CO)C[C@@H]1C	0.2	3515	-10.8	-5.5
O=C(O)c1oc2ccccc2c1-n1cccc1	-1.7	16703*	-1.7	-3.6
CCNc1ccc(Br)cc(C(=O)/C=C/c2ccc(Cl)cc2)c1=O	28.8	7902	5.6	26.5
Cc1ccc(S(=O)(=O)N(CC(O)CN2CCOCC2)c2cccc([N+](=O)[O-])c2)cc1 (configuration not stated)	-0.6	5664	3.2	1.8
COc1cccc(-c2nnc(SCC(=O)Nc3cc(C)on3)n2C)c1	1.4	5759	5.3	-6.2
O=C(c1cccc(NS(=O)(=O)c2cccc(F)c2)c1)N1CCCC1	-1.5	6322	-9.3	-4.6
CC(=O)c1ccc(NC(=O)CSCCO)cc1	0.0	19947*	-1.0	-5.2
CCOC(=O)C(=CNc1cc(C)nn1-c1ccccc1)C(=O)OCC	?	21382*	7.2	-3.2
COc1ccccc1Cn1c(=S)[nH]c2cc(C(=O)N3CC(C)CC(C)C3)ccc2c1=O (configuration not stated)	-0.1	4100	-0.4	-1.8
NC(=O)c1ccc(NC(=O)c2ccc(COc3ccc(F)cc3)o2)cc1	-2.7	5808	-11.3	-1.2
CCC(=O)NC(=S)NNC(=O)c1ccc([N+](=O)[O-])cc1	0.3	20381*	0.4	-3.7
SMILES	BoNT A protease	Autofluor counter	BoNT-F LC inh	Anthrax LF prot
COCCCNC(=O)C[C@H]1C[C@H](C(=O)N2CCCCC2)[C@@]2(C)c3[nH]c4cc(-c5ccco5)ccc4c3CCN2C1=O	0.1	3504	1.6	-4.2
O=C(Nn1c(O)c(C=C2N=c3ccccc3=N2)sc1=S)c1ccc(Cl)cc1	?	13151	57.5*	69.9*
Cc1ccc(-n2c(C)cc(/C=N/NC(=O)c3ccc(CN4CCOCC4)cc3)c2C)cc1	1.9	19963*	-0.7	-3.2
COCCNC(=O)C(OC(=O)C1=Cc2ccccc2OC1)C(C)C (configuration not stated)	-0.7	4424	-0.4	-2.0
CC(C)CCn1cnc2c(NCc3ccccc3)ncnc21	-2.1	24204*	-4.1	-1.6
CCOC(=O)N1CCN(c2cc(C)c(C(C)=O)cc2F)CC1	1.8	10101	1.0	0.1
COC(=O)c1ccc(NC(=O)CSCc2ccccc2C)cc1	2.2	22086*	3.0	-2.9
O=C(OCC(=O)c1c[nH]c2ccccc12)c1cncc(Br)c1	1.1	4518	-0.7	0.4
O=C(Cn1cccc1)N1CCc2ccccc21	-4.5	17880*	-9.7	-3.9
COc1ccc(NS(=O)(=O)Cc2ccccc2)cc1OC	2.4	21419*	-2.1	-0.1
CCN(C(=O)c1cc2ccccc2oc1=O)c1cccc(C)c1	-1.4	20635*	-1.7	-2.2
Cc1c(C(=O)Nc2ccc(F)cc2)oc2ccc(S(=O)(=O)N3CCCC3)cc12	-0.4	4097	-9.9	-8.9
Cc1cc(S(=O)(=O)Nc2c(C)ccc3nsnc23)ccc1F	1.2	16194*	3.3	2.4

Compound activity deposited in PubChem by NMMLSC.
